According to PubChem BioAssay (NCATS):
Several values for one entry are separate records, joined by “and”; a condition that tells them apart may be missing. Equal values may be shown once. Inconclusive results are not listed. A call without a number means that no potency is given here. Activity calls are given as the source filed them. Unless noted, the call rests on the fitted dose curve; in most records, active means well fitted curve in the direction sought with a large enough effect; inconclusive means small, poorly fitted or top-dose-only effect, or another doubt; inactive means no such curve, though single readings can be large; an effect the other way counts as inactive or inconclusive.

How the values were obtained:
[1] = biological target: Thyroid hormone receptor beta (Homo sapiens) (UniProt P10828); test: qHTS assay for small molecule agonists of thyroid hormone receptor beta signaling (AID 588545; calls by dose curve)
Sequence of Thyroid hormone receptor beta (Homo sapiens) (P10828 whole entry, looked up): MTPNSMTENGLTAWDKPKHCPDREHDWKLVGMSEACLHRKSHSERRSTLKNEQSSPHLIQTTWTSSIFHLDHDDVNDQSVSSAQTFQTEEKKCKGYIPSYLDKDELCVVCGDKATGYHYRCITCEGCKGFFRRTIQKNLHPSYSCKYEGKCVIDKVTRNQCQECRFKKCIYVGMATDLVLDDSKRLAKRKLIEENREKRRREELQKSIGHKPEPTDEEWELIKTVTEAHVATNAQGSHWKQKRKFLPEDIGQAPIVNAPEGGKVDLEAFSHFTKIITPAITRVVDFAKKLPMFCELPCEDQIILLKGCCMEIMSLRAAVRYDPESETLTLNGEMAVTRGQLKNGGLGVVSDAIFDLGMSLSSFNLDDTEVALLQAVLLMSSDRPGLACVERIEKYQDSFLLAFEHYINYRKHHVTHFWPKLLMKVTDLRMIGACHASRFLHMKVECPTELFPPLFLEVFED
Summary of the method: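 Agonist activity was read as beta-lactamase CCF4 fluorescence (405 ex, 460/530 em), scaled between DMSO (0%) and 10 nM T3 (100%), then Hill-fitted for EC50 and efficacy. HEK 293 TR-UAS-bla cells in 2% charcoal/dextran FBS medium were exposed 18 h at 37 C.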

[2] = qHTS assay for small molecule antagonists of retinoid X receptor alpha signaling (AID 588546; active means well fitted inhibition curve with a large enough effect in the signal ratio, with a control signal flat, not every such curve was filed as active; the % refers to the signal ratio;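 further: cells stimulated with 9-cis-retinoic acid as agonist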); settings: HEK293T RXRa-UAS-bla, beta-lactamase ratio, antagonist mode; measured here: W530 green channel, cytotoxicity proxy
Summary of the method: (§1)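 Beta-lactamase reporter inhibition, read as CCF4 fluorescence ratio (ex 405, em 460/530 nm) after 2 h at RT. HEK293T UAS-bla cells, 2500/well, were stimulated with 9-cis-RA at 500 or 100 nM final alongside test compound for 18 h at 37 C.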

[3] = biological target: Retinoic acid receptor RXR-alpha (Homo sapiens) (UniProt P19793); test: as above; settings: HEK293T RXRa-UAS-bla, beta-lactamase ratio, antagonist mode
Sequence of Retinoic acid receptor RXR-alpha (Homo sapiens) (P19793 whole entry, looked up): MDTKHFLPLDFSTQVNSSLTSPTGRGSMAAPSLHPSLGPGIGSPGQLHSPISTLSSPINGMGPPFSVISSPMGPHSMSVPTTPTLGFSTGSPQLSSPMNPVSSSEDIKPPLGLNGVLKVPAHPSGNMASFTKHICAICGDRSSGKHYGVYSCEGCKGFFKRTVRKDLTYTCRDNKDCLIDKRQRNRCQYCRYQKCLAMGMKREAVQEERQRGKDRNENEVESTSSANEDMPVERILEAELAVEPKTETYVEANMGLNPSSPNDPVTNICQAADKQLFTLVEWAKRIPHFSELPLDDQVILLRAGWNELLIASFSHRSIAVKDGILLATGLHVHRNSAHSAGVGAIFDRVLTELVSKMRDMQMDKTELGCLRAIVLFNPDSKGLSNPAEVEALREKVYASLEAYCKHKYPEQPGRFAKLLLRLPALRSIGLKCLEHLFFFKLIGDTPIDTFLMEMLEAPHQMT
Summary of the method: as §1

[4] = biological target: Thyroid hormone receptor beta (Homo sapiens) (UniProt P10828); test: qHTS assay for small molecule antagonists of thyroid hormone receptor beta signaling (AID 588547; active means well fitted inhibition curve with a large enough effect in the signal ratio, with a control signal flat, not every such curve was filed as active; the % refers to the signal ratio;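 further: cells stimulated with 0.4 nM T3 agonist during compound exposure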); settings: TR-UAS-bla HEK293, beta-lactamase ratio, antagonist mode, 18 h
Summary of the method: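 Inhibition of T3-driven (0.4nM final) beta-lactamase reporter activity was measured over 0.59 nM to 92 uM compound after 18 h at 37 C. The cells were GripTite HEK293 TR-UAS-bla in charcoal/dextran-stripped serum, with CCF4 ratio read-out and IC50 from Hill fits.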

[5] = biological target: Voltage-gated inwardly rectifying potassium channel KCNH2 (Homo sapiens) (UniProt Q12809); test: qHTS Assay for Small Molecule Inhibitors of the Human hERG Channel Activity (AID 588834);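 further: top concentration of the series differs between compounds; lower thallium flux fluorescence means stronger hERG block; nearly all actives have a fitted effect of over 50% in size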
Sequence of Voltage-gated inwardly rectifying potassium channel KCNH2 (Homo sapiens) (Q12809 whole entry, looked up): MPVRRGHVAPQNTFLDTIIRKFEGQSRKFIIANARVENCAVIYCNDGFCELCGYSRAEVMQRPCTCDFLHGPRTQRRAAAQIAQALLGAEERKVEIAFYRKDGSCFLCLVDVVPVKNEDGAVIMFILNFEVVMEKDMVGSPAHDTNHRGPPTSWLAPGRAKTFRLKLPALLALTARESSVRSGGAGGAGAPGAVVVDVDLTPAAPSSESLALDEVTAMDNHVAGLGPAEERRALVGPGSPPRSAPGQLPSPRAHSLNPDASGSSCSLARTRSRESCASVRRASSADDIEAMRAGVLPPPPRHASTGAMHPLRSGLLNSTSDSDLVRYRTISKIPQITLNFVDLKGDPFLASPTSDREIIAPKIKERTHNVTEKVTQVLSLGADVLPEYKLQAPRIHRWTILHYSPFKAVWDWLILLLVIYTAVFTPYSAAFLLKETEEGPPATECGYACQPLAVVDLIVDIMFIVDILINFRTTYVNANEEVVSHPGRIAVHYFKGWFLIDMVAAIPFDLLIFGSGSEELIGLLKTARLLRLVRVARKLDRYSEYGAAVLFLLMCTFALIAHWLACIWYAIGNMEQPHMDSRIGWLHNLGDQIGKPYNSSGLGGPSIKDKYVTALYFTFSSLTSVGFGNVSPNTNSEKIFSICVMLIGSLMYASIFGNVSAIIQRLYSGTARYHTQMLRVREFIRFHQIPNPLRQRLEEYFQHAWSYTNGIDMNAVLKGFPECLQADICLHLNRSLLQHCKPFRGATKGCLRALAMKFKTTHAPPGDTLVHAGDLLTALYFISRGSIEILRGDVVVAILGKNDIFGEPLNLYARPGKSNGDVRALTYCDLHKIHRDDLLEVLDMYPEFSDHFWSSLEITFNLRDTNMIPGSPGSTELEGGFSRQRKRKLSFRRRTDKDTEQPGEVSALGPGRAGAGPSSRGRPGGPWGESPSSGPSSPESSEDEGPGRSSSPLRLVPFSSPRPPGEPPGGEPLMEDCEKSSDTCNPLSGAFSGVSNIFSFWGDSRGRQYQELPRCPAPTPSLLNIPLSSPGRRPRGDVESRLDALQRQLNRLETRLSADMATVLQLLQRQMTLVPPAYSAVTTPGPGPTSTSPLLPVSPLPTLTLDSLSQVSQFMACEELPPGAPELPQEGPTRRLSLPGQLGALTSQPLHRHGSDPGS
Summary of the method: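 Homogeneous FluxOR thallium flux assay using hERG-expressing U2OS cells (BacMam). Compound treatment about 10 minutes preceded stimulation; reduced fluorescence taken as channel block.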

[6] = biological target: Luciferin 4-monooxygenase (Photinus pyralis) (UniProt P08659); test: Biochemical firefly luciferase enzyme assay for NPC (AID 624030);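 further: purified P. pyralis luciferase at 10 nM with luciferin and ATP substrate; nearly all actives have a fitted effect of over 70% in size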
Sequence of Luciferin 4-monooxygenase (Photinus pyralis) (P08659 whole entry, looked up): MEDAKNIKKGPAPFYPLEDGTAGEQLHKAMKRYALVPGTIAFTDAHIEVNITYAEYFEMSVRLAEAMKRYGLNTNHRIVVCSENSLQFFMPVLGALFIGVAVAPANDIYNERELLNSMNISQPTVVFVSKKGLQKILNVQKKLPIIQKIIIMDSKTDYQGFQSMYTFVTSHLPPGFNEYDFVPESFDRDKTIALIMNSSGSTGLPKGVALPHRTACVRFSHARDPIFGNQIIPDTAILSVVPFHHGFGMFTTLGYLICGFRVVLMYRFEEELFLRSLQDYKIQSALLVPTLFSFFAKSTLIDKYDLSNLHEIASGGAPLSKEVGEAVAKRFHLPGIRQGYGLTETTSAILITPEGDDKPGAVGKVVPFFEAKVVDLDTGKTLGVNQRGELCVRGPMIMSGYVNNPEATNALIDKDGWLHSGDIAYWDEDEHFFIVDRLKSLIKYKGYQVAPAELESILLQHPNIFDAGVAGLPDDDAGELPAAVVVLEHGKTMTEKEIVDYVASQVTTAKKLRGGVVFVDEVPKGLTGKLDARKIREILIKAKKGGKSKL
Summary of the method: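 Direct inhibition of firefly luciferase enzyme (10 nM final, 50 mM Tris Acetate) assessed by luminescence within 5 minutes. Percent activity scaled between DMSO and PTC124 positive control, with concentration-effect curves classified by fit quality and response.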

[7] = S16 Schwann cell viability assay (CellTiter-Glo assay) (AID 624031);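 further: cellular ATP luminescence as a viability measure; nearly all actives have a fitted effect of over 70% in size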
Summary of the method: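 Luminescent ATP read-out (CellTiter-Glo) after 24 h compound exposure of native S16 rat Schwann cells at 37 °C. Signals were normalized between cell-free wells and DMSO-treated cells, set as 0% activity.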

[8] = S16 Schwann cell PMP22 intronic element beta-lactamase assay (AID 624044; calls by dose curve; further: nearly all actives have a fitted effect of over 15% in size); settings: S16 rat Schwann cells, PMP22 element beta-lactamase FRET, 24 h; ratio activity, negative = inhibition: at 38.3 µM (top of the series) unless noted
Summary of the method: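 Beta-lactamase reporter under a PMP22 intronic regulatory element in stable S16 rat Schwann cells; 24 h compound exposure. 460 nm blue signal normalized between DMSO (0%) and potassium clavulanate, with 535 nm FRET tracking viability; curves classed by r2 and response.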

[9] = S16 Schwann cell PMP22 intronic element firefly luciferase assay (AID 624032); further: nearly all actives have a fitted effect of over 30% in size
Summary of the method: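 Luciferase reporter of PMP22 intronic-element expression in stably transfected S16 rat Schwann cells, read by ONE-Glo luminescence after 24 h compound exposure at 37 C. Activity scaled between DMSO (0%) and positive-control PTC124; concentration-effect curves quality-classified.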

[10] = biological target: Glutaminase kidney isoform, mitochondrial (Homo sapiens) (UniProt O94925); test: qHTS for Inhibitors of Glutaminase (GLS): LOPAC Validation (AID 624146); settings: glutaminase enzyme activity inhibition; further: potency means the concentration at half of the fitted maximal effect; nearly all actives have a fitted effect of over 60% in size
Sequence of Glutaminase kidney isoform, mitochondrial (Homo sapiens) (O94925 whole entry, looked up, canonical isoform): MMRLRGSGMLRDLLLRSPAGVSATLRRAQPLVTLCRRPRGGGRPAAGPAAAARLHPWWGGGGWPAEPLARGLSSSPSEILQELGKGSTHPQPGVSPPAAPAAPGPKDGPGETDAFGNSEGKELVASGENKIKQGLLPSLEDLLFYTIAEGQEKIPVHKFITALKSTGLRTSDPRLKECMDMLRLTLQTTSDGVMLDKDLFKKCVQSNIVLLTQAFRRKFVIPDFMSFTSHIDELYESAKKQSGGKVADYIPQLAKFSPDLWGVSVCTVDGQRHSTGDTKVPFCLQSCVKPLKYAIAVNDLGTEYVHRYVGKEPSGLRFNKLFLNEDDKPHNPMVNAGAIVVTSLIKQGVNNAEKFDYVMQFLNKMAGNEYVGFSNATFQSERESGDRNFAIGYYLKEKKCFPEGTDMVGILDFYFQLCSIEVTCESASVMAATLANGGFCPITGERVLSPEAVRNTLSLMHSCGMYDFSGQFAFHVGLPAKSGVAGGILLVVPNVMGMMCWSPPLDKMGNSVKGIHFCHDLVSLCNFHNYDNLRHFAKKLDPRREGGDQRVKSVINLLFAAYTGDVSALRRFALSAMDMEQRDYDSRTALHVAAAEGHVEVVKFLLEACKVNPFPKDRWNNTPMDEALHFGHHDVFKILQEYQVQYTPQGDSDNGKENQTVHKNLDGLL
Summary of the method: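 Human kidney-isoform GLS in 45 mM KH2PO4 pH 8.2, 0.02% Tween-20, with compound, started with 1mM L-Glutamine (added stock). Glutamate oxidase/HRP/Amplex red coupled fluorescence read at start and after 30 min at RT.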

SMILES	outcome [1]	max response [2]	max response [3]	activity change % (negative = inhibition) [4]	Potency [5]	Potency [6]	Potency [7]	ratio activity, negative = inhibition [8]	Potency [9]	Potency [10]
O.O.O.O.O.O.O.O=S(=O)([O-])[O-].[Co+2]	inactive	-11.7%	6.5% (inactive)	12.3% (inactive)	inactive	inactive	inactive	-3.44% (inactive)	–	–
CC1=CC(=O)NS(=O)(=O)O1	inactive	-6.4% and -5.89%	-5.24% (inactive) and 0.185% (inactive)	2.81% (inactive)	inactive	inactive	inactive	1.96% (inactive)	inactive	–
Oc1ccc(/C=C/c2cc(O)cc(O)c2)cc1	inactive	8.43%	-15.1% (inactive)	0.49% (inactive) and -24.4% (inactive)	inactive	–	–	–	–	5.01 µM (active)
C[Si](C)(C)O[Si](C)(C)C	inactive	-6.12%	-23.1% (inactive)	22.8% (inactive)	inactive	inactive	inactive	-0.118% (inactive)	inactive	–
CO[C@@H]1[C@H](OC(=O)/C=C/C=C/C=C/C=C/C(=O)O)CC[C@]2(CO2)[C@H]1[C@@]1(C)O[C@@H]1CC=C(C)C	inactive	-0.294%	18.1% (inactive)	15% (inactive)	inactive	–	–	–	–	–
Cc1ncc[nH]1	inactive	2.25%	11.5% (inactive)	-11.5% (inactive)	inactive	inactive	inactive	–	inactive	–
Oc1cccc(O)c1O	inactive	-1.33%	-0.897% (inactive)	-26.7% (inactive)	inactive	inactive	inactive	-1.18% (inactive)	inactive	–
C=CC(C)(O)CC/C=C(\C)CCC=C(C)C (centres undefined)	inactive	-3.85%	13.1% (inactive)	–	inactive	inactive	inactive	-13.1% (active)	inactive	–
NC(N)=O	inactive	-4.99%	-5.2% (inactive)	-11.3% (inactive)	inactive	inactive	inactive	0.531% (inactive)	inactive	–
CC/C=C\C/C=C\C/C=C\CCCCCCCC(=O)O	inactive	8.56%	-8.86% (inactive)	–	inactive	inactive	inactive	3.48% (inactive)	inactive	–
O=C(OCc1ccccc1)c1ccc(O)cc1	inactive	-3.09%	-35.8% (inactive)	27.2% (inactive)	inactive	–	inactive	-2.42% (inactive)	inactive	–
Nc1nccs1	inactive	-5.85%	4.13% (inactive)	8.98% (inactive)	inactive	inactive	–	–	inactive	–
CC(C)CCC[C@@H](C)[C@H]1CC[C@H]2[C@@H]3CC=C4C[C@@H](O)CC[C@]4(C)[C@H]3CC[C@]12C	inactive	11.8%	-19.4% (inactive)	-1.74% (inactive)	inactive	inactive	inactive	7.26% (inactive)	inactive	–
Cc1ccc(S(=O)(=O)NCl)cc1	inactive	-12.9%	17.1% (inactive)	3.3% (inactive)	inactive	inactive	inactive	–	inactive	–
C/C=C/C=C/C(=O)O	inactive	-4.17%	25.3% (inactive)	1.05% (inactive)	inactive	inactive	inactive	–	inactive	–
